Data on 39 molecules can be found in PubChem BioAssay (Tox21).

SMILES strings stand for the structures. Several values for one entry are separate records, joined by “and”; a condition that tells them apart may be missing. Equal values may be shown once. Results filed as inconclusive are left out. Entries that show only a call come without a potency. Some structures have more than one record in an assay (separate samples or runs), and their calls can disagree. Activity calls are given as the source filed them. Calls come from the whole dose curve; as a rule, active = well fitted curve in the direction sought with a large enough effect in the repeat runs; inconclusive = weak or mixed curves; inactive = no such curve, though single readings can be large; an effect the other way counts as inactive or inconclusive.
Potency is the fitted concentration of half-maximal effect.

Luciferin 4-monooxygenase (Photinus pyralis), sequence (P08659 whole entry, looked up): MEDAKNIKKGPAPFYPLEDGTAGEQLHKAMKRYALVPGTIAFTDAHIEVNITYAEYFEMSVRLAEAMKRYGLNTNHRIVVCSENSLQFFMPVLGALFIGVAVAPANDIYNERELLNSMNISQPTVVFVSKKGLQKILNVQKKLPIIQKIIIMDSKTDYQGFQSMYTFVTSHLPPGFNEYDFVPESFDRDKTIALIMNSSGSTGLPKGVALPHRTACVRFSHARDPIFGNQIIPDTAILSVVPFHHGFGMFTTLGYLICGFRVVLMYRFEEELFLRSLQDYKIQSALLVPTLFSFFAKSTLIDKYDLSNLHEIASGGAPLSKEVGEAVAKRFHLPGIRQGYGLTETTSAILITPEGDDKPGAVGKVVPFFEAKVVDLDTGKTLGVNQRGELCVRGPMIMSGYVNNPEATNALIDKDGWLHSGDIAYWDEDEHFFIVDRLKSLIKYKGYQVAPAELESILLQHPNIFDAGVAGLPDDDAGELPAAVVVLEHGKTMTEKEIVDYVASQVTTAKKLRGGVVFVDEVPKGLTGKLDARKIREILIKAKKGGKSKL

Tested on in one experiment: not listed separately
The experiment is described as follows: qHTS assay to identify small molecule antagonists of the estrogen related receptor (ERR) signaling pathway from Tox21 library - cell viability counter screen (AID 1224834). Note: nearly all actives have a fitted effect of over 30% in size. As to conditions: ERR reporter cells viability, CellTiter-Fluor, 17.5 h; series mostly up to 92.4 µM; viability change, negative = cytotoxic: at the top concentration. The method, boiled down:
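Multiplexed viability counter screen in ERR cells: 17.5 h compound exposure at 37 C, CellTiter-Fluor added, 30 min at 37 C/5% CO2, fluorescence read.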
As to `CCOCCOCCO`, the Potency entry is “inactive”.
Consider `C/C=C/C(=O)O`, for which the Potency result is “inactive”.
Still for that read-out and setting: under `O=C(Nc1ccc([N+](=O)[O-])cc1Cl)c1cc(Cl)ccc1O` stands 3.86 µM (active) and 1.3 µM (active); under `COC(=O)CCC(=O)OC`, “inactive”.
Still for that read-out and setting: under `O=CCc1ccccc1` stands “inactive”; under `COC(=O)c1ccccc1`, “inactive”.
For `CC(C)OC=O`, the Potency result is “inactive”.
Same read-out and setting: for `Nc1ccc(S(=O)(=O)Nc2cnc3ccccc3n2)cc1` the value was “inactive”.
Turning to `O=C(O)c1ccccc1Nc1cccc(C(F)(F)F)c1`, the Potency result is “inactive”.
Same read-out and setting: under `CN(C)CCN(Cc1cccs1)c1ccccn1` stands “inactive”.
For the molecule `c1cc(N(CC2CO2)CC2CO2)ccc1OCC1CO1` (stereo not drawn), the Potency was 48.6 µM (active).
On the same count and under the same terms, under `CCC(C)(O)CCCC(C)C` (stereo not drawn) stands “inactive”.
On the same count and under the same terms, under `Cc1c(C(N)=O)cc([N+](=O)[O-])cc1[N+](=O)[O-]` stands “inactive”.
With `O=C(COc1ccc(Cl)cc1)N1CCN(Cc2ccc3c(c2)OCO3)CC1`, the “viability change, negative = cytotoxic” value is -5.14% [at 42.5 µM] (inactive).
For `CN(C)c1nc(N(C)C)nc(N(C)C)n1`, the Potency entry was “inactive”.
The same measure, in the same setting: for `Cc1cccc([N+](=O)[O-])c1C` the value was “inactive”.
In the case of `CC(C)=CCC/C(C)=C\CO`, the Potency result is “inactive”.
The same measure, in the same setting: under `Cc1ncc[nH]1` stands “inactive”.
Turning to `O=CCCCC=O`, the Potency result is “inactive”.
Same read-out and setting: under `CCCCCCCCCC(=O)OC` stands “inactive”; under `CCCc1c(OCCCCc2nn[nH]n2)ccc(C(C)=O)c1O`, “inactive”.
Same read-out and setting: for `C[Si](C)(C)O[Si](C)(C)C` the value was “inactive”.
`C=C(C)C1CC=C(C)CC1` (stereo not drawn): the Potency entry was “inactive”.
Take `C#C[C@]1(O)CC[C@H]2[C@@H]3CCC4=Cc5oncc5C[C@]4(C)[C@H]3CC[C@@]21C`: the Potency was 30.6 µM (active) and 26.6 µM (active).
For the molecule `Oc1ccc(O)cc1`, the “viability change, negative = cytotoxic” value was -13.6% (inactive).
Consider `COc1ccc(C(=O)CC(=O)c2ccc(C(C)(C)C)cc2)cc1`, for which the Potency entry is “inactive”.
With `CC(C)=CCCC(C)CCO` (stereo not drawn), the Potency result is “inactive”.
For `c1ccc2c(c1)c1cccc3ccc4cccc2c4c31`, the Potency entry was “inactive”.
Turning to `C[C@]12CCC(=O)C=C1CC[C@@H]1[C@@H]2C(=O)C[C@@]2(C)[C@H]1CC[C@]2(O)C(=O)CO`, the Potency entry is “inactive”.
The same measure, in the same setting: for `OC1CCCCCCCCCCC1` the value was “inactive”; for `CC(=O)C1(C)CC2=C(CCCC2(C)C)CC1C` (stereo not drawn), “inactive”; for `C=CC(C)(CCC=C(C)C)OC(C)=O` (stereo not drawn), “inactive”.
For the molecule `NNc1ccc(C(=O)O)cc1`, the Potency result was “inactive”.
Same read-out and setting: for `CC(=O)c1ccccn1` the value was “inactive”; for `COC(C)COC(C)COC(C)CO` (stereo not drawn), “inactive”; for `O=C=Nc1ccc(Cc2ccc(N=C=O)cc2)cc1`, “inactive”.
Take `COc1ccc(OC)c(C(O)CNC(=O)CN)c1` (stereo not drawn): the Potency result was “inactive”.
In the case of `O=S(=O)(O)c1ccc(O)cc1`, the Potency entry was “inactive”.
On to `CC(=O)CC/C=C(\C)CCC=C(C)C`, for which the Potency result was “inactive”.

In another experiment the target is Luciferin 4-monooxygenase (Photinus pyralis) (UniProt P08659). The experiment is described as follows: qHTS assay to identify small molecule inhibitors of firefly luciferase (AID 1224835). Note: nearly all actives have a fitted effect of over 25% in size. As to conditions: purified P. pyralis luciferase, luminescence inhibition; series mostly up to 115 µM; activity change, negative = inhibition: at the top concentration. In outline:
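Quantitative HTS format; KM concentrations of both substrates. Purified P. pyralis FLuc activity quantified from luminescence images.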
As to `CCOCCOCCO`, the Potency result was “inactive”.
Consider `C/C=C/C(=O)O`, for which the Potency result was “inactive”.
In the case of `O=C(Nc1ccc([N+](=O)[O-])cc1Cl)c1cc(Cl)ccc1O`, the Potency was 399 nM (active) and 301 nM (active).
Consider `COC(=O)CCC(=O)OC`, for which the Potency result is “inactive”.
On the same count and under the same terms, for `O=CCc1ccccc1` the value was “inactive”; for `COC(=O)c1ccccc1`, “inactive”.
As to `CC(C)OC=O`, the Potency result is “inactive”.
`Nc1ccc(S(=O)(=O)Nc2cnc3ccccc3n2)cc1`: the “activity change, negative = inhibition” value was 4.33% [at 52.9 µM] (inactive).
Still for that read-out and setting: under `O=C(O)c1ccccc1Nc1cccc(C(F)(F)F)c1` stands -12.8% [at 52.9 µM] (inactive).
In the case of `CN(C)CCN(Cc1cccs1)c1ccccn1`, the Potency result is “inactive”.
Still for that read-out and setting: under `c1cc(N(CC2CO2)CC2CO2)ccc1OCC1CO1` (stereo not drawn) stands “inactive”; under `CCC(C)(O)CCCC(C)C` (stereo not drawn), “inactive”; under `Cc1c(C(N)=O)cc([N+](=O)[O-])cc1[N+](=O)[O-]`, “inactive”.
As to `O=C(COc1ccc(Cl)cc1)N1CCN(Cc2ccc3c(c2)OCO3)CC1`, the Potency entry is “inactive”.
As to `CN(C)c1nc(N(C)C)nc(N(C)C)n1`, the Potency result is “inactive”.
Still for that read-out and setting: for `Cc1cccc([N+](=O)[O-])c1C` the value was “inactive”; for `CC(C)=CCC/C(C)=C\CO`, “inactive”; for `Cc1ncc[nH]1`, “inactive”.
Still for that read-out and setting: under `O=CCCCC=O` stands “inactive”.
On the same count and under the same terms, for `CCCCCCCCCC(=O)OC` the value was “inactive”; for `CCCc1c(OCCCCc2nn[nH]n2)ccc(C(C)=O)c1O`, “inactive”; for `C[Si](C)(C)O[Si](C)(C)C`, “inactive”.
For `C=C(C)C1CC=C(C)CC1` (stereo not drawn), the Potency result is “inactive”.
With `C#C[C@]1(O)CC[C@H]2[C@@H]3CCC4=Cc5oncc5C[C@]4(C)[C@H]3CC[C@@]21C`, the Potency entry is “inactive”.
For the molecule `Oc1ccc(O)cc1`, the Potency result was “inactive”.
As for `COc1ccc(C(=O)CC(=O)c2ccc(C(C)(C)C)cc2)cc1`, the Potency is 13.6 µM (active) and inactive.
The same measure, in the same setting: under `CC(C)=CCCC(C)CCO` (stereo not drawn) stands “inactive”; under `c1ccc2c(c1)c1cccc3ccc4cccc2c4c31`, “inactive”.
The same measure, in the same setting: under `C[C@]12CCC(=O)C=C1CC[C@@H]1[C@@H]2C(=O)C[C@@]2(C)[C@H]1CC[C@]2(O)C(=O)CO` stands “inactive”; under `OC1CCCCCCCCCCC1`, “inactive”.
Regarding `CC(=O)C1(C)CC2=C(CCCC2(C)C)CC1C` (stereo not drawn), the Potency entry is “inactive”.
Still for that read-out and setting: for `C=CC(C)(CCC=C(C)C)OC(C)=O` (stereo not drawn) the value was “inactive”; for `NNc1ccc(C(=O)O)cc1`, 32.1 µM (active) and 4.53 µM (active); for `CC(=O)c1ccccn1`, “inactive”.
Still for that read-out and setting: under `COC(C)COC(C)COC(C)CO` (stereo not drawn) stands “inactive”; under `O=C=Nc1ccc(Cc2ccc(N=C=O)cc2)cc1`, “inactive”; under `COc1ccc(OC)c(C(O)CNC(=O)CN)c1` (stereo not drawn), “inactive”.
On the same count and under the same terms, for `O=S(=O)(O)c1ccc(O)cc1` the value was “inactive”.
On to `CC(=O)CC/C=C(\C)CCC=C(C)C`, for which the Potency entry is “inactive”.
